Data taken from PubChem BioAssay (EPA / NIEHS).
Values joined by “and” are separate entries in the source; they are usually repeats but may differ in a detail not shown here. Equal entries are not always repeated. Active and inactive are the calls of the source. Rule for the calls: active = hit-call score of the fitted dose curve at least 0.9, where 1 is the maximum; inactive = score below 0.9.

What follows are compounds tested on Interleukin-1 alpha (IL1a), IL1A (gene 3552) (assay: BSK_KF3CT_IL1a: BioMAP Diversity Plus: KF3CT Assay for Interleukin-1 alpha (IL1a) Biomarker Activity (AID 2283070)). Details: primary human keratinocytes with fibroblasts; actives raise or lower the signal.
In short: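 Primary skin co-culture (keratinocytes, foreskin fibroblasts), 24 h exposure; ELISA for IL-1a; bidirectional curve fit vs DMSO.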
In the case of `CCN(Cc1c(F)cccc1Cl)c1c([N+](=O)[O-])cc(C(F)(F)F)cc1[N+](=O)[O-]`, the AC50 is reported as 8.48 µM (active).
In the case of `O=C(O)c1ccccc1`, the outcome is reported as “inactive”.
`Cc1nn(C)c(Oc2ccccc2)c1C=NOCc1ccc(C(=O)OC(C)(C)C)cc1` was tested, and the outcome was “inactive”.
`CCCCC(CC)CN1C(=O)C2C3C=CC(C3)C2C1=O` (stereo unspecified) was tested, and the outcome was “inactive”.
`O=C(c1ccccc1)C1CCCCC1` was tested, and the outcome was “inactive”.
For `CCCN(CCC)C(=O)SCC`, the outcome was “inactive”.
`CCCOC(=O)c1ccc(C(=O)OCCC)nc1` was tested, and the outcome was “inactive”.
In the case of `CCCOC(=O)NCCCN(C)C`, the outcome is reported as “inactive”.

Each compound was assayed on Transforming growth factor beta 1 (TGFb1), TGFB1 (gene 7040) (assay: BSK_KF3CT_TGFb1: BioMAP Diversity Plus: KF3CT Assay for Transforming growth factor beta 1 (TGFb1) Biomarker Activity (AID 2283072)). Details: primary human keratinocytes with fibroblasts; actives raise or lower the signal.
In short: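 TGF-b1 ELISA on a 24 h dosed co-culture of human keratinocytes and foreskin fibroblasts; cytotoxicity tracked in parallel cultures by SRB staining.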
With `CCOC(=O)C(C)Oc1ccc(Oc2cnc3cc(Cl)ccc3n2)cc1` (stereo unspecified) the outcome was “inactive”.
`C#C[C@]1(O)CC[C@H]2[C@@H]3CCC4=CC(=O)CC[C@@H]4[C@H]3CC[C@@]21CC` was tested, and the outcome was “inactive”.
For `CC(C)(c1ccc(O)cc1)c1ccc(O)cc1`, the outcome was “inactive”.
For `COC(=O)c1ccccc1S(=O)(=O)NC(=O)Nc1nc(OC(F)F)cc(OC(F)F)n1`, the outcome was “inactive”.
For `S=C(S)NCCNC(=S)S.[Mn+2].[S-]C([S-])=NCCN=C([S-])[S-].[Zn+2]`, the outcome was “inactive”.
In the case of `CCC(O)=C1C(=O)CC(C(=O)O)CC1=O` (stereo unspecified), the outcome is reported as “inactive”.
For `CCCCCOC(=O)COc1cc(N2C(=O)C3=C(CCCC3)C2=O)c(F)cc1Cl`, the outcome was “inactive”.
With `CCOC(=O)c1ccc(O)cc1` the outcome was “inactive”.
With `CCCCC(CC)COC(=O)c1ccccc1C(=O)O` (stereo unspecified) the outcome was “inactive”.
With `CCOC(=O)NCCOc1ccc(Oc2ccccc2)cc1` the outcome was “inactive”.
For `CCC(C)OC(=O)N1CCCCC1CCO` (stereo unspecified), the outcome was “inactive”.
`CCNc1nc(N)nc(Cl)n1` was tested, and the outcome was “inactive”.
In the case of `COC(=O)c1ccccc1C(=O)O`, the outcome is reported as “inactive”.
For `COC(=O)c1cccc(C)c1S(=O)(=O)NC(=O)Nc1nc(OCC(F)(F)F)nc(N(C)C)n1`, the outcome was “inactive”.
With `O=C(O)C1(C(=O)Nc2ccc(Cl)cc2Cl)CC1` the outcome was “inactive”.
With `Oc1ccc(C(c2ccc(O)cc2)C(Cl)(Cl)Cl)cc1` the outcome was “inactive”.
With `N[C@@H](Cc1cc(I)c(Oc2ccc(O)c(I)c2)c(I)c1)C(=O)O` the outcome was “inactive”.
For `COc1c(Cl)ccc(Cl)c1C(=O)O`, the outcome was “inactive”.
In the case of `CC(C)CCCCCCc1ccc(O)cc1`, the AC50 is reported as 5.58 µM (active).
`N#CSCSc1nc2ccccc2s1` was tested, and the AC50 was 10.2 µM (active) and 11.5 µM (active).
For `CCN(Cc1c(F)cccc1Cl)c1c([N+](=O)[O-])cc(C(F)(F)F)cc1[N+](=O)[O-]`, the outcome was “inactive”.
`O=C(O)c1ccccc1` was tested, and the outcome was “inactive”.
With `Cc1nn(C)c(Oc2ccccc2)c1C=NOCc1ccc(C(=O)OC(C)(C)C)cc1` the outcome was “inactive”.
`C[C@]12C[C@H](O)[C@H]3[C@@H](CCC4=CC(=O)CC[C@@]43C)[C@@H]1CC[C@@H]2C(=O)CO` was tested, and the outcome was “inactive”.
With `CCCCC(CC)CN1C(=O)C2C3C=CC(C3)C2C1=O` (stereo unspecified) the outcome was “inactive”.
With `O=C(c1ccccc1)C1CCCCC1` the outcome was “inactive”.
For `CCCN(CCC)C(=O)SCC`, the outcome was “inactive”.
With `CCCOC(=O)c1ccc(C(=O)OCCC)nc1` the outcome was “inactive”.
For `CCCOC(=O)NCCCN(C)C`, the outcome was “inactive”.

Each compound was assayed on C-C motif chemokine 2 (Homo sapiens) (UniProt P13500) (assay: BSK_KF3CT_MCP1: BioMAP Diversity Plus: KF3CT Assay for Monocyte Chemoattractant Protein 1 (MCP1/CCL2) Biomarker Activity (AID 2283073)). Details: primary human keratinocytes with fibroblasts; actives raise or lower the signal.
In short: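 Keratinocytes and foreskin fibroblasts were co-cultured, dosed with chemical, and sampled 24 h later. MCP-1 was quantified by ELISA, and the endpoint was analyzed with bidirectional fitting using DMSO as negative control.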
`CCOC(=O)C(C)Oc1ccc(Oc2cnc3cc(Cl)ccc3n2)cc1` (stereo unspecified) was tested, and the outcome was “inactive”.
`C#C[C@]1(O)CC[C@H]2[C@@H]3CCC4=CC(=O)CC[C@@H]4[C@H]3CC[C@@]21CC` was tested, and the outcome was “inactive”.
For `CC(C)(c1ccc(O)cc1)c1ccc(O)cc1`, the outcome was “inactive”.
In the case of `COC(=O)c1ccccc1S(=O)(=O)NC(=O)Nc1nc(OC(F)F)cc(OC(F)F)n1`, the outcome is reported as “inactive”.
With `S=C(S)NCCNC(=S)S.[Mn+2].[S-]C([S-])=NCCN=C([S-])[S-].[Zn+2]` the outcome was “inactive”.
`CCC(O)=C1C(=O)CC(C(=O)O)CC1=O` (stereo unspecified) was tested, and the outcome was “inactive”.
In the case of `CCCCCOC(=O)COc1cc(N2C(=O)C3=C(CCCC3)C2=O)c(F)cc1Cl`, the outcome is reported as “inactive”.
In the case of `CCOC(=O)c1ccc(O)cc1`, the outcome is reported as “inactive”.
`CCCCC(CC)COC(=O)c1ccccc1C(=O)O` (stereo unspecified) was tested, and the outcome was “inactive”.
`CCOC(=O)NCCOc1ccc(Oc2ccccc2)cc1` was tested, and the AC50 was 4.43 µM (active).
`CCC(C)OC(=O)N1CCCCC1CCO` (stereo unspecified) was tested, and the outcome was “inactive”.
`CCNc1nc(N)nc(Cl)n1` was tested, and the outcome was “inactive”.
For `COC(=O)c1ccccc1C(=O)O`, the AC50 was 0.726 µM (active).
`COC(=O)c1cccc(C)c1S(=O)(=O)NC(=O)Nc1nc(OCC(F)(F)F)nc(N(C)C)n1` was tested, and the outcome was “inactive”.
With `O=C(O)C1(C(=O)Nc2ccc(Cl)cc2Cl)CC1` the outcome was “inactive”.
With `Oc1ccc(C(c2ccc(O)cc2)C(Cl)(Cl)Cl)cc1` the AC50 was 20 µM (active).
In the case of `N[C@@H](Cc1cc(I)c(Oc2ccc(O)c(I)c2)c(I)c1)C(=O)O`, the outcome is reported as “inactive”.
In the case of `CC(C)CCCCCCc1ccc(O)cc1`, the AC50 is reported as 8.65 µM (active).
For `N#CSCSc1nc2ccccc2s1`, the AC50 was 2.31 µM (active) and 11.1 µM (active).
With `CCN(Cc1c(F)cccc1Cl)c1c([N+](=O)[O-])cc(C(F)(F)F)cc1[N+](=O)[O-]` the outcome was “inactive”.
For `O=C(O)c1ccccc1`, the outcome was “inactive”.
With `Cc1nn(C)c(Oc2ccccc2)c1C=NOCc1ccc(C(=O)OC(C)(C)C)cc1` the AC50 was 12.7 µM (active).
With `C[C@]12C[C@H](O)[C@H]3[C@@H](CCC4=CC(=O)CC[C@@]43C)[C@@H]1CC[C@@H]2C(=O)CO` the outcome was “inactive”.
With `CC(=O)[C@H]1CC[C@H]2[C@@H]3CCC4=CC(=O)CC[C@]4(C)[C@H]3CC[C@]12C` the outcome was “inactive”.
With `CCCCC(CC)CN1C(=O)C2C3C=CC(C3)C2C1=O` (stereo unspecified) the outcome was “inactive”.
`O=C(c1ccccc1)C1CCCCC1` was tested, and the outcome was “inactive”.
For `CCCN(CCC)C(=O)SCC`, the outcome was “inactive”.
For `CCCOC(=O)c1ccc(C(=O)OCCC)nc1`, the outcome was “inactive”.
`CCCOC(=O)NCCCN(C)C` was tested, and the outcome was “inactive”.
